Measurements reported in PubChem BioAssay (NCI).
The panel holds about 83,000 compounds, 20% with a hit somewhere; the sample as a whole holds those more often.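 Assay: single dose, 48 h. Readout: percent growth (0 = no net growth; negative = cell death). Active: <10.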 Active and inactive are the calls of the source.

Tests used:
Assay in all cases: NCI-60 one-dose screen, 48 h (100 = growth as untreated, 0 = no growth, -100 = all killed)
Conditions in all cases: 10 µM unless noted
[1] = test system: NCI-H23 lung
[2] = test system: NCI-H226 lung
[3] = test system: HOP-62 NSCLC
[4] = test system: NCI-H460 lung
[5] = test system: HOP-92 NSCLC
[6] = test system: NCI-H522 lung
[7] = test system: A549/ATCC NSCLC
[8] = test system: 786-0 renal
[9] = test system: COLO 205 colon

Measured: growth

CCCCNCC(=O)Nc1ccc(C(=O)OCC)cc1
inactive: [1] 105% | [2] 89.8% | [3] 98.7% | [4] 106% | [5] 79.6% | [6] 69.1% | [7] 95.3% | [8] 99.6%

NS(=O)(=O)Oc1ccc(NC(=O)C23CC4CC(CC(C4)C2)C3)cc1Cl
inactive: [1] 101% | [2] 91.3% | [3] 92.1% | [4] 103% | [5] 87.6% | [6] 75.8% | [7] 93.7% | [8] 98.2%

C#C[C@]1(O)CC[C@H]2[C@@H]3CC=C4c5sc(N=C(N)N)nc5CC[C@]4(C)[C@H]3CC[C@@]21C
active: [3] -37.5% | [4] -14.5% | [6] -24.1% | [7] -13.1% | [9] -38.7%
inactive: [1] 28.5% | [2] 35.2% | [5] 32.7%

COc1cc(C(=O)/C=C/c2c(C(F)(F)F)nc3ccccn23)cc(OC)c1OC
active: [1] -50.3% | [2] -25.5% | [3] -26.9% | [4] -44.4% | [5] 2.54% | [6] -51.4% | [7] 9.73% | [8] -60.9%

CS(=O)(=O)c1ccc(-c2[nH]c3ccc(F)cc3c2/C=N/O)cc1
inactive: [1] 94.3% | [2] 92.8% | [3] 80.7% | [4] 105% | [5] 87.6% | [6] 82% | [7] 82% | [8] 95.8%

C[C@@H]1CC[C@@H]2[C@@H]1[C@H](OC(=O)c1ccc3ccccc3c1)[C@]1(C3CCCCC3)C[C@@H](OC(=O)CO)[C@@]2(C)O1
active: [8] -7.27%
inactive: [1] 65.1% | [2] 51.8% | [3] 68% | [4] 49.9% | [5] 34.9% | [6] 49.4% | [7] 48.8%

O=C(O)CC1Sc2ccccc2NC1=O (stereo unspecified)
inactive: [1] 89.1% | [2] 95.2% | [3] 96.3% | [4] 195% | [5] 73.1% | [6] 81% | [7] 106% | [8] 108%
